Source: PubChem (National Center for Advancing Translational Sciences (NCATS))
SMN2 splice up: SMN2 splice variant enhancement; HEK293 SMN2-luciferase splicing reporter, luminescence, 30-36 h; Potency, µM (doses to about 46.1 µM), hits mostly activators; actives 2.8% (n = 210,000); AID 1458; further: nearly all actives have a fitted effect of over 55% in size
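HEK293 cells carry an SMN2 […]–luciferase reporter in which exon 7 inclusion puts luciferase in frame. Cells were plated 10-12 h before compound addition, then incubated 30-36 h at 37C. ONE-Glo luminescence was read; sodium butyrate at 4.5 mM final served as control.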
p53 reactivator: restores transcriptional activity of mutant p53; AID 504706; Potency, µM (doses to about 92.2 µM), actives largely listed as activators; actives 0.063% (n = 320,000); H1299 p53-A138V BP100-luciferase reporter, luminescence, 24 h; further: nearly all actives have a fitted effect of over 45% in size
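H1299 (p53-null), stable ts p53-A138V + BP100-Luc; 1000 cells/well, Opti-MEM/10% FBS; cpd 4 pt, 1:5; 24 h, 37 deg C, 5% CO2; detection reagent 10 min RT; luminescence.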
ELG1 genotox: genotoxicity induction in ELG1-luciferase HEK293T cells. HEK293T ELG1-luciferase reporter, luminescence, 16 h. Potency, µM (series often up to 46 µM), hits mostly activators. actives 1.3% (n = 330,000); further: nearly all actives have a fitted effect of over 60% in size
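Quantitative HTS format in 1536-well plates. HEK293T ELG1-luciferase reporter cells receive test compound and are incubated 16 hr at 37 °C, 5% CO2; ONE-Glo added, 30 min room temperature, then luminescence read.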
Rab9 promoter act: activates the Rab9 promoter; actives 2.8% (n = 320,000); Huh7 Rab9 promoter-luciferase reporter, luminescence, 24 h; Potency, µM (doses to about 9.22 µM), hits mostly activators; further: nearly all actives have a fitted effect of over 60% in size
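Measured in stably transfected Huh7 cells bearing a Rab9 promoter–luciferase construct: 24 h compound treatment at 37 °C, followed by luminescence detection.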
NPC1 prom act: activators of NPC1 promoter. Potency, µM (titrated, usually from 9.22 µM), actives largely listed as activators. Huh7 NPC1 promoter luciferase reporter, 24 h. actives 2.4% (n = 320,000); further: nearly all actives have a fitted effect of over 60% in size
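Luciferase expression driven by the NPC1 promoter was measured in stably transfected Huh7 cells after a 24 h compound incubation, using a luciferase reagent and a luminescence read.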
FLuc modulator: counter-screen for miR-21 project: firefly luciferase inhibitors or activators | P08659 | purified FLuc, Km substrates, luminescence inhibition | Potency, µM (top dose mostly 57.5 µM), usual class: inhibitors | actives 6.9% (n = 360,000) | AID 588342; further: nearly all actives have a fitted effect of over 55% in size
Target sequence (P08659 whole entry, looked up): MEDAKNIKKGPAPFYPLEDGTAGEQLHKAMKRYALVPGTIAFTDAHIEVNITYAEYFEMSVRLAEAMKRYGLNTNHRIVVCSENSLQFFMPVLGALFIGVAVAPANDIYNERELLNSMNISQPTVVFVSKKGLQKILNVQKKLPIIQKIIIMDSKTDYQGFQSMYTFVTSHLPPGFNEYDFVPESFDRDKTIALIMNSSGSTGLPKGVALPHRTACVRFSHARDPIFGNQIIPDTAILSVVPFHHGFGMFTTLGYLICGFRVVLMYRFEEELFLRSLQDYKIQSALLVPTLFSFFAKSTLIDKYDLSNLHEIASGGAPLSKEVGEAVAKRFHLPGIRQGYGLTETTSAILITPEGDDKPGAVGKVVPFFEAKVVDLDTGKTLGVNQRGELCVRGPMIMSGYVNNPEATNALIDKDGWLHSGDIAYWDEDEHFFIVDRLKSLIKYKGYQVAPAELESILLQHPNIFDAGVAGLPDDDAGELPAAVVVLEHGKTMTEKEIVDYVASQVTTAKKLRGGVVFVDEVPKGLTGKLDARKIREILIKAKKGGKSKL
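Biochemical qHTS of compounds, final roughly 60 µM downward over six points, against 10 nM purified firefly luciferase using Km concentrations of substrates (10 uM D-luciferin, 10 uM ATP) in Tris acetate pH 7.5 buffer; luminescence output.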
Hits are given with their value; . = inactive; ? = inconclusive; / = no result given; [ ] = remark or other dose. Only some compounds are listed: those with a hit (about 7.4% of all), similar ones and a draw of the others. The call rests on the fitted dose curve; in most records, active means well fitted curve in the direction sought with a large enough effect; inconclusive means small, poorly fitted or top-dose-only effect, or another doubt; inactive means no such curve, though single readings can be large; an effect the other way counts as inactive or inconclusive.

SMILES	SMN2 splice up	p53 reactivator	ELG1 genotox	Rab9 promoter act	NPC1 prom act	FLuc modulator
Cn1nnnc1SCCCNCc1cccc(OCc2ccccc2F)c1	/	/	/	/	/	.
Cc1cc(C(=O)COC(=O)c2n[nH]c(=O)c3ccccc23)c(C)n1C	/	?	?	.	.	1.69µM
Cc1noc(C)c1CSc1nc2ccccc2[nH]1	.	.	?	.	.	.
O=C(N/N=C/c1c[nH]c2ccccc12)c1sc2ccccc2c1Cl	?	?	?	?	.	12µM
Cc1nc2ncnn2c(C)c1CCC(=O)NCc1ccccc1Cl	.	/	/	/	/	.
COc1nc(-c2ccccc2)ccc1-c1noc(-c2ccccc2F)n1	.	?	?	?	?	5.4µM
O=C(O)c1cc(-c2ccc3c(c2)OCO3)nc2ccc(Br)cc12	.	.	.	.	.	3µM
Cc1ccc2nc(-c3ccc(N)cc3)sc2c1	/	.	?	0.224µM	0.316µM	0.107µM
N/C(=N\OC(=O)c1cccc([N+](=O)[O-])c1)c1ccccn1	14µM	.	.	3.5µM	?	5.4µM
O=C(O)c1ccc(C=NNC(=O)c2ccccc2NS(=O)(=O)c2cccs2)cc1	/	.	.	/	/	/
CCCCNC(=O)Nc1ccc(C2SCCS2)cc1	/	.	?	?	?	15.1µM
Oc1c(Cl)cc(Cl)cc1C1=NNC(c2ccc(Cl)cc2)C1 (centres undefined)	.	.	.	?	?	?
COC(=O)C1=C(C)NC(C)=C(C(=O)OC)C1C(=O)OCC(=O)c1ccc(Br)cc1	/	.	.	.	.	.
O=C(Nc1ccccc1)Nc1ccc(Cl)c(S(=O)(=O)N2CCOCC2)c1	.	.	.	.	.	?
Cc1ccc(OC(=O)c2ccc([N+](=O)[O-])cc2Cl)cn1	/	.	.	.[1.84 µM]	.	12µM
COc1ccc(C(=O)NCCn2cc(SCC(=O)NCc3ccco3)c3ccccc32)cc1	.	.	.	?	.	16.9µM
COc1ccc(/C=C2\SC(=S)N(CCCC(=O)Nc3ccc(O)cc3)C2=O)cc1	/	.	.	.	.	?
Cc1ccc(OCCCn2c(-c3ccc(Cl)cc3)nc3ccccc3c2=O)c(C)c1	.	/	/	/	/	.
O=c1n(Cc2ccc(Cl)cc2)c2ccccc2c2nc(-c3ccccc3)nn12	.	/	/	/	/	.
Cc1ccc(OCCCN2CCOCC2)c([N+](=O)[O-])c1	?	?	?	?	?	21.3µM
O=C(N/N=C/c1cccc([N+](=O)[O-])c1)C1COc2ccccc2O1 (centres undefined)	/	.	.	.	.	.
O=C(O)c1ccc(N=NNc2cccc([N+](=O)[O-])c2)cc1	11µM	.	?	0.63µM	0.89µM	2.4µM
COc1ccccc1OCC(=O)OC/C(O)=C(\C#N)c1nc2ccccc2[nH]1	.	?	?	.	.	?
O=C(O)c1cccc(-c2ccc(/C=N/Nc3ccc([N+](=O)[O-])cc3)o2)c1	/	.	.	.	.	11µM
COc1ccc(C2CC(c3ccc(C)cc3)=NN2C(=O)CCC(=O)O)cc1OC (centres undefined)	/	.	.	.	.	.
SMILES	SMN2 splice up	p53 reactivator	ELG1 genotox	Rab9 promoter act	NPC1 prom act	FLuc modulator
O=C(N/N=C/c1cccc(Oc2ccccc2)c1)c1ccncc1	?	.	.	.	.	?
CCn1c(SCC(=O)OC)nc2cc(S(=O)(=O)N3CCOCC3)ccc21	/	.	.	.	.	.
Cc1cc(C)c2c(=O)n(CC(=O)Nc3ccc(Cl)cc3)sc2n1	/	.	.	.	.	7.6µM
Oc1ccc(-c2cn3ccccc3n2)cc1O	/	?	13µM	?	.	12µM
CCOc1ccc(-c2nnc(SCC(=O)Nc3ccccc3C(F)(F)F)o2)cc1	/	/	/	/	/	.
Cn1ccs/c1=N\C(=O)Nc1cccc(Cl)c1	/	.	5.17µM	0.708µM	0.891µM	7.57µM
C/C(=N\Nc1ccccc1[N+](=O)[O-])c1ccccc1O	/	?	20.6µM	.	.	5.36µM
CCN1C(=O)/C(=C\C=C2/C=CC=CN2CC)SC1=S	5.6µM	?	21µM	1.4µM	1.6µM	3.8µM
COc1ccc(N2Cc3cccc(C(=O)Nc4ccc(Cl)cc4)c3C2=O)cc1	.	/	/	/	/	.
O=[N+]([O-])c1cccc(Cl)c1	.	/	/	/	/	/
COc1cc(Nc2ccccn2)cc(C(=O)Nc2cccc(C(F)(F)F)c2)c1	/	.	.	.	.	?
NC(=O)c1ccc([N+](=O)[O-])cc1Cl	.	/	/	/	/	/
Cc1ccc(C2=NNC(C(O)C(O)C(O)CO)S2)cc1 (centres undefined)	.	.	?	.	.	15µM
O=C(/C=C/Nc1ccc(F)c(F)c1)c1cccs1	/	?	?	2.5µM	3.2µM	0.95µM
Cc1ccc(Nc2ncc3c(n2)CC(C)CC3=O)c(C)c1 (centres undefined)	/	.	7.3µM	?	.	7.6µM
Cc1ccsc1/C=N/n1cnc2sc(C)c(C)c2c1=O	.	?	.	?	?	11µM
Cc1cc(N)n(-c2cc(C)c3ccccc3n2)n1	11µM	.	?	?	.	2.7µM
Oc1ccc(Br)cc1-c1cc(-c2ccccc2F)[nH]n1	?	.	.	.	.	.[2.3 µM]
C/C(=N\N=C\c1ccc(N(C)C)cc1)c1cccc([N+](=O)[O-])c1	14µM	?	?	2.8µM	3.5µM	2.1µM
COC(=O)c1ccc(C(=O)NC(=S)Nc2nc3c(s2)CC(C)CC3)cc1 (centres undefined)	16µM	?	.	.	.	.
COC(=O)c1ccc(C(=O)NC2CCCc3c2cnn3-c2cc(F)cc(F)c2)nc1 (centres undefined)	/	.	.	.	.	.
CCOC(=O)C1CCN(C(=O)C2CCCN2S(=O)(=O)c2ccc(Cl)cc2)CC1 (centres undefined)	/	.	.	.	.	.
CCC1CCc2nc3sc(C(=O)Nc4ccc(F)cc4F)c(N)c3cc2C1 (centres undefined)	.	/	/	/	/	.
Cc1ccc(NC(=O)/C=C/c2ccc3c(c2)OCO3)cc1S(=O)(=O)N1CCOCC1	.	.	.	.	.	11µM
O=C(CSc1nnc(SCc2ccc(Cl)cc2)s1)N/N=C/c1c[nH]c2ccccc12	.	.	.	.	.	.
SMILES	SMN2 splice up	p53 reactivator	ELG1 genotox	Rab9 promoter act	NPC1 prom act	FLuc modulator
Cc1[nH]n(C(N)=S)c(=O)c1N=Nc1cccc([N+](=O)[O-])c1C	/	/	?	2.51µM	?	8.49µM
O=C1/C(=C/c2ccc(O)cc2)COc2ccccc21	/	40µM	10µM	.	.	0.76µM
Cc1ccc(CCNC(=O)c2cc3c(=O)n(C)c4ccccc4c3n2C)cc1	.	/	/	/	/	.
COC(=O)CCNC(=O)N1CCN(c2nnc(C)c3c(C)n(-c4ccc(Cl)cc4)nc23)CC1	/	/	/	/	/	.
COc1cccc(OC)c1C(=O)Nc1nnc(C)s1	.	/	/	/	/	.
O=C(c1cc(-c2ccccc2Cl)on1)N1CCN(C(=O)c2ccco2)CC1	.	.	.	.	.	19µM
